Among the test systems are PAK6; PAK7; PDGFRA; PDGFRB; PDPK1; PFTAIRE2; PHKG1; PHKG2; PIK3C2B; PIK3C2G; PIK3CA; PIK3CB; PIK3CD; PIK3CG; PIKFYVE.
Holding throughout (conditions): n = 1
A further test relates to T1, PCTK1.
T1 construct: gene CDK16

In the next test the test system is T2, PCTK2.
T2 construct: gene CDK17

The subject of a further test is T3, PCTK3.
T3 construct: gene CDK18

The next test deals with T4, PFTK1.
T4 construct: gene CDK14

The next test deals with T5, PIK4CB.
T5 construct: gene PI4KB

[1] abbreviates: concentration: 1 μM, replicates: in singlicate.

SMILES strings stand for the structures. Where two headings read alike, the source gives them in different places.
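Note: KINOMEscan kinase panel screen.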

Turning to `Fc1cc(Cl)ccc1Nc1ccnc2cc(I)ccc12` [GW551191], the “%Inh” value came out at 0% in the test on PAK6 (setting [1]); 0% in the test on PAK7 (setting [1]); 4% in the test with PCTK1 (setting [1]); 0% in the test with PCTK2 (setting [1]); 0% in the test on PCTK3 (setting [1]); 9% in the test with PDGFRA (setting [1]). Also, the “%Inh” value amounted to 88% in the test on PDGFRB (setting [1]); 0% with PDPK1 (setting [1]); 9% in the test with PFTAIRE2 (setting [1]); 4% in the test on PFTK1 (setting [1]); 0% in the test on PHKG1 (setting [1]); 0% in the test with PHKG2 (setting [1]). The “%Inh” value with PIK3C2B (setting [1]), in the test with PIK3C2G (setting [1]), in the test with PIK3CA (setting [1]), in the test on PIK3CB (setting [1]), in the test with PIK3CD (setting [1]) and in the test on PIK3CG (setting [1]) was 0% each time. Also, the “%Inh” value in the test with PIK4CB (setting [1]) and with PIKFYVE (setting [1]) was 0% each time.
With `CC(C)(C)c1ccc(C(=O)Nc2cn3cc(-c4cccnc4)ccc3n2)cc1`, the “%Inh” value with PAK6 (setting [1]) is given as 15%; in the test with PAK7 (setting [1]) it was 10%; in the test on PCTK1 (setting [1]) it was 0%; in the test with PCTK2 (setting [1]), 13%; with PCTK3 (setting [1]) it was 19%; with PDGFRA (setting [1]) it was 57%. In addition, the “%Inh” value in the test with PDGFRB (setting [1]) is 95.4%; in the test on PDPK1 (setting [1]), 2%; in the test with PFTAIRE2 (setting [1]) it was 2%; in the test on PFTK1 (setting [1]), 22%; with PHKG1 (setting [1]), 8%; in the test on PHKG2 (setting [1]) it was 34%. Also, the “%Inh” value with PIK3C2B (setting [1]) amounted to 0%; in the test on PIK3C2G (setting [1]), 24%; in the test with PIK3CA (setting [1]), 0%; with PIK3CB (setting [1]), 45%; in the test with PIK3CD (setting [1]), 0%; in the test with PIK3CG (setting [1]), 0%. For the same compound, the entries for the “%Inh” value in the test with PIK4CB (setting [1]) and in the test with PIKFYVE (setting [1]) were 16% and 22%, respectively.
Consider `CN1C(=O)C(Nc2ccc(Cl)c(C(=O)O)c2)=C(c2ccc(Cl)cc2)C1=O` [SB-404290], for which the “%Inh” value was 0% in the test with PAK6 (setting [1]); 10% with PAK7 (setting [1]); 0% in the test with PCTK1 (setting [1]); 6% with PCTK2 (setting [1]); 0% with PCTK3 (setting [1]); 27% with PDGFRA (setting [1]). Also, the “%Inh” value with PDGFRB (setting [1]) was determined as 0%; in the test with PDPK1 (setting [1]), 0%; in the test on PFTAIRE2 (setting [1]), 11%; with PFTK1 (setting [1]), 0%; with PHKG1 (setting [1]) it was 0%; in the test on PHKG2 (setting [1]) it was 0%. Further, the “%Inh” value amounted to 34% in the test with PIK3C2B (setting [1]); 20% in the test on PIK3C2G (setting [1]); 7% in the test on PIK3CA (setting [1]); 0% in the test on PIK3CB (setting [1]); 0% in the test with PIK3CD (setting [1]); 23% with PIK3CG (setting [1]). Also, the “%Inh” value in the test on PIK4CB (setting [1]) is on record as 16%; in the test on PIKFYVE (setting [1]), 13%.
On to `COc1ccc(Nc2nccc(NCCNC(=O)Nc3ccccc3F)n2)cc1` [GSK1379901], for which the “%Inh” value stood at 0% in the test on PAK6 (setting [1]); 0% in the test on PAK7 (setting [1]); 4% in the test on PCTK1 (setting [1]); 0% in the test with PCTK2 (setting [1]); 0% in the test with PCTK3 (setting [1]); 0% in the test with PDGFRA (setting [1]). For the same compound, the “%Inh” value was found to be 70% with PDGFRB (setting [1]); 0% in the test with PDPK1 (setting [1]); 3% with PFTAIRE2 (setting [1]); 26% in the test on PFTK1 (setting [1]); 0% in the test on PHKG1 (setting [1]); 0% in the test with PHKG2 (setting [1]). In addition, the “%Inh” value in the test with PIK3C2B (setting [1]), in the test on PIK3C2G (setting [1]), in the test with PIK3CA (setting [1]), in the test on PIK3CB (setting [1]), in the test on PIK3CD (setting [1]) and with PIK3CG (setting [1]) was 0% in each case. In addition, the “%Inh” value was 11% in the test with PIK4CB (setting [1]) and 0% in the test on PIKFYVE (setting [1]).
`Cc1ccc(NC(=O)Nc2cccc(C(F)(F)F)c2)cc1` [GSK955403]: the “%Inh” value with PAK6 (1 µM) is reported as 36%; in the test with PAK7 (1 µM), 1%; in the test on PCTK1 (1 µM) it was 0%; in the test on PCTK2 (1 µM), 2%; in the test on PCTK3 (1 µM), 0%; in the test on PDGFRA (1 µM), 0%. Also, the “%Inh” value was found to be 45% with PDGFRB (1 µM); 14% in the test with PDPK1 (1 µM); 1% with PFTAIRE2 (1 µM); 5% in the test on PFTK1 (1 µM); 12% in the test on PHKG1 (1 µM); 15% with PHKG2 (1 µM). In addition, the “%Inh” value in the test on PIK3C2B (1 µM) is on record as 1%; in the test with PIK3C2G (1 µM), 36%; with PIK3CA (1 µM), 5%; with PIK3CB (1 µM), 0%; with PIK3CD (1 µM) it was 0%; in the test on PIK3CG (1 µM) it was 9%. Moreover, the “%Inh” value in the test with PIK4CB (1 µM) and in the test on PIKFYVE (1 µM) was 0% in each case.
On to `C[C@@H]1CCCCN1c1cc(-c2ccc3c(N)n[nH]c3c2)nc(N)n1` [GSK2258759], for which the “%Inh” value is 0% in the test on PAK6 (setting [1]); 0% in the test with PAK7 (setting [1]); 5% with PCTK1 (setting [1]); 0% in the test on PCTK2 (setting [1]); 0% in the test with PCTK3 (setting [1]); 0% in the test on PDGFRA (setting [1]). In addition, the “%Inh” value in the test with PDGFRB (setting [1]) stood at 6%; in the test with PFTAIRE2 (setting [1]) it was 3%; in the test on PFTK1 (setting [1]), 17%; in the test with PHKG1 (setting [1]), 0%; with PHKG2 (setting [1]), 0%; in the test on PIK3C2B (setting [1]), 0%. Besides, the “%Inh” value in the test with PIK3C2G (setting [1]), with PIK3CA (setting [1]), with PIK3CB (setting [1]), with PIK3CD (setting [1]), with PIK3CG (setting [1]) and in the test with PIK4CB (setting [1]) was 0% each time. The “%Inh” value with PIKFYVE (setting [1]) worked out at 7%.
`Cc1cc(N2Cc3ccccc3C2)nc(Nc2ccc(S(=O)(=O)N3CCOCC3)cc2)n1.Cl` [GSK1669917]: the “%Inh” value in the test with PAK6 (setting [1]), in the test on PAK7 (setting [1]), in the test on PCTK1 (setting [1]), in the test on PCTK2 (setting [1]), with PCTK3 (setting [1]) and in the test with PDGFRA (setting [1]) was 0% each time. In addition, the “%Inh” value with PDGFRB (setting [1]) is recorded as 2%; in the test with PDPK1 (setting [1]), 0%; with PFTAIRE2 (setting [1]) it was 0%; in the test with PFTK1 (setting [1]) it was 23%; in the test with PHKG1 (setting [1]), 14%; with PHKG2 (setting [1]), 0%. Also, the “%Inh” value in the test on PIK3C2B (setting [1]) was determined as 0%; in the test on PIK3C2G (setting [1]), 0%; in the test on PIK3CA (setting [1]), 0%; in the test on PIK3CB (setting [1]), 0%; in the test with PIK3CD (setting [1]), 0%; in the test on PIK3CG (setting [1]) it was 48%. Also, the “%Inh” value is recorded as 100% in the test on PIK4CB (setting [1]) and 0% with PIKFYVE (setting [1]).
Turning to `COc1cc2ncn(-c3cc(OCC4CCCO4)c(C(N)=O)s3)c2cc1OC` (stereo not drawn) [GSK204607], the “%Inh” value with PAK6 (setting [1]) worked out at 0%; in the test on PAK7 (setting [1]), 12%; with PCTK1 (setting [1]) it was 0%; in the test on PCTK2 (setting [1]) it was 0%; in the test with PCTK3 (setting [1]), 0%; in the test on PDGFRA (setting [1]) it was 0%. The “%Inh” value was found to be 32% in the test on PDGFRB (setting [1]); 0% in the test on PDPK1 (setting [1]); 1% in the test on PFTAIRE2 (setting [1]); 24% in the test with PFTK1 (setting [1]); 0% with PHKG1 (setting [1]); 3% with PHKG2 (setting [1]). In addition, the “%Inh” value is 0% in the test with PIK3C2B (setting [1]); 0% with PIK3C2G (setting [1]); 0% in the test with PIK3CA (setting [1]); 0% in the test on PIK3CB (setting [1]); 0% in the test with PIK3CD (setting [1]); 19% with PIK3CG (setting [1]). Also, the “%Inh” value in the test on PIK4CB (setting [1]) and in the test on PIKFYVE (setting [1]) was 0% throughout.

The record behind these values is PMC5540273 (PLoS ONE, 2017).
